PubChem BioAssay AID651671 (Sanford-Burnham Center for Chemical Genomics, 2012)
The other results are listed elsewhere or left out. Values without a mark were called inactive. Activity calls are given as the source filed them.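 The calls were made as follows: active = activation of at least 7% in one or more replicates; inactive = the rest.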

Experiment: activation of alpha-dystroglycan glycosylation – single concentration, Pro5-aDG cells, confirmation (AID 651671);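 also: cells exposed to compound for two days before detection; 0% = DMSO-treated Pro5 cells and 100% = DMSO-treated B10-LARGE cells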
Settings: alpha-DG glycosylation, IIH6 AlphaLISA, active compounds read high, screened at 10 µM (by protocol), scaled to LARGE-overexpressing B10 cells as 100%
With `CC(C)C(=O)NCC(c1cccs1)S(=O)(=O)c1ccc(F)cc1` (configuration not stated) the activation was 0.3%. For `Cc1cccc(CN2CCC(CNC(=O)Nc3ccc(F)c(Cl)c3)CC2)c1`, the activation was 11% (active). In the case of `CCOC(=O)C1(CCOC)CCN(Cc2cc3ccccc3s2)CC1`, the activation is reported as -0.438%. Molecule `Cc1ccc(NC(=O)CN(C)CC(=O)Nc2cccc(F)c2)cc1[N+](=O)[O-]` has an activation of 1.48%. `COc1ccc(NC(=O)CSc2nnc(-c3ccccc3F)n2C2CC2)cc1S(N)(=O)=O` showed an activation of -0.758%. Work on `COc1cccc(C(=O)Nc2nnc(S(=O)(=O)N3CCCCC3)s2)c1` yielded an activation of -0.562%. `O=c1ccc2cc(S(=O)(=O)N3CCN(c4ccccc4)CC3)ccc2o1` gave an activation of -0.742%. For `Nc1scc[n+]1Cc1cccc2cccnc12`, the activation was -0.533%. Work on `CN(Cc1ccccc1)CC(O)COc1ccc(CNCc2cc3ccccc3s2)cc1` (configuration not stated) yielded an activation of 0.15%. Work on `O=C(NC(c1ccc(-c2ccccc2)cc1)c1cnccn1)C1CCN(CCOc2ccc(Cl)cc2Cl)CC1` (configuration not stated) yielded an activation of 3.11%. In the case of `CCOc1ccccc1Nc1nnc(SCC(=O)NCC2CCCO2)s1` (configuration not stated), the activation is reported as 0.625%. In the case of `CCCn1c(=N)n(CC(=O)c2ccc(Cl)c(Cl)c2)c2ccccc21`, the activation is reported as 11% (active). `COc1ccccc1C1SCCN1C(=O)c1ccc([N+](=O)[O-])cc1` (configuration not stated) gave an activation of -0.592%. In the case of `CCOc1ccc(OCC(=O)Nc2c3c(nn2C(C)(C)C)CS(=O)(=O)C3)cc1`, the activation is reported as 0.637%. `Cc1ccc(NC(=O)c2ccc(Oc3ncccn3)cc2)cc1` gave an activation of -0.983%. For `CC(C)c1cc(Cn2c3ccccc3c(=O)n2C(C)Cn2cc(C3CC3)nn2)on1` (configuration not stated), the activation was 0.475%. In the case of `CC(=O)Oc1cccc(N2C(=O)C3CC=C(Cl)CC3C2=O)c1` (configuration not stated), the activation is reported as 0.562%. With `OC[C@@H]1CN(Cc2ccc(-c3ccccc3)cc2)C[C@H](n2cnc3c(NC4CCCC4)ncnc32)O1` the activation was 4.21%. For `COc1cc(CNCCN(C)C)ccc1OCc1c(F)cccc1Cl`, the activation was 6.71% (active). In the case of `CN(C)CCCNC(=O)/C=C/c1ccc(OCc2c(F)cccc2Cl)cc1`, the activation is reported as 8.53% (active). In the case of `CCc1ccccc1S(=O)(=O)Cc1ccc(C(=O)NCCc2ccccc2)o1`, the activation is reported as -0.875%. In the case of `CC(C)OC(=O)CN1C(=O)C(=O)c2ccccc21`, the activation is reported as 8.05% (active). In the case of `CN1CCN(S(=O)(=O)c2cccc(C(=O)Nc3sccc3C#N)c2)CC1`, the activation is reported as 42% (active). `O=C(c1ccc(N2CCCC2=O)cc1)N1CCN(c2ccc(C(F)(F)F)cc2[N+](=O)[O-])CC1` gave an activation of 1.5%. `COc1ccccc1N1CCN(C(=O)c2cc(-c3ccc(Br)cc3)on2)CC1` gave an activation of -0.683%. In the case of `CCn1cc(CN2CCC(C(=O)Nc3cccc(-c4cccc(Cl)c4)c3)CC2)c(C)n1`, the activation is reported as 9.24% (active). `Cc1cc(C)c2[nH]c(=O)c(CN(Cc3ccccc3)C(=S)NCCCN(C)C)cc2c1` gave an activation of 1.74%.
